Only some compounds are listed: those with a hit (about 2% of all), similar ones and a draw of the others.
Wee1 degr inh – human Wee1 degradation inhibition, primary screen | HeLa Luc-Wee1K328M stability, luciferase luminescence; 100% = proteasome inhibitor MG132 effect | 220,000 compounds, 1.2% hits | P30291 | reporter increase, % at 5 µM;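 active means activation above the mean of all tested compounds plus 3 SD, set per screening run, cut at about 8.8% in these data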;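 further: cells exposed to compound for 20 h before luminescence read; 0% = DMSO alone and 100% = MG132 at 30 µM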
HMGR II inh – blocks class II HMG-CoA reductase of Enterococcus faecalis; purified E. faecalis HMGR, NADPH absorbance 340 nm kinetic; inhibition, % at 10 µM; 190,000 compounds, 0.41% hits;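 active means inhibition above a set limit, the median over all tested compounds plus 3 SD, cut at about 9.5% in these data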;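 further: enzyme runs in reverse so mevalonate oxidation gives rising NADPH absorbance; 0% = complete reaction with DMSO and 100% = background rate lacking mevalonate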
Arbovirus anti – blocks arbovirus infection. arbovirus infection cell-based antiviral screen. inhibition, % at 10 µM. 200,000 compounds, 0.37% hits. AID 1251; in the data active means inhibition above about 30%
PKD1 inh – PKD1 (human) kinase inhibition | Q15139 | PKD1 kinase fluorescence polarization assay | inhibition, % (test concentration not listed) | 200,000 compounds, 0.056% hits | AID 797; in the data active means inhibition above about 50%
Hsp70 activator – Hsp70 transcriptional activation, primary screen | HeLa Hsp70 promoter luciferase reporter, luminescence; scaled: vehicle 0, proteasome-inhibitor control 100% | activation, % at 10 µM | 200,000 compounds, 0.04% hits;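 active means activation above the mean across all tested compounds plus 3 SD, cutoff set per campaign, cut at about 5.5% in these data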;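 further: 100% = MG132 at 30 µM as the positive control and 0% = DMSO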
Wee1 degr conf – human Wee1 degradation inhibition, confirmation. shares compounds with Wee1 degr inh. HeLa Luc-Wee1K328M degradation, luminescence; vehicle 0%, proteasome-blocked wells 100%. activation, % at 5 µM. 1,100 compounds, 4% hits; in the data active means activation above about 8.9%
* hit, by the source's call; nt = no result shown.

SMILES | Wee1 degr inh | HMGR II inh | Arbovirus anti | PKD1 inh | Hsp70 activator | Wee1 degr conf
Cc1nc2ccc(NC(=O)c3ccc4ccccc4n3)cc2s1 | -2 | -2 | -14 | -1 | 0 | nt
Cc1cc(C(=O)CSc2nc3ccccc3o2)c(C)n1CC1CCCO1 (configuration not stated) | 11* | -14 | 24 | 1 | 0 | 1
Nc1nnc(-c2ccc(Cl)cc2)s1 | 11* | 0 | -5 | -1 | 0 | 5
Cc1[nH]c(C)c2c(=O)[nH]ncc12 | -2 | nt | nt | nt | nt | nt
CC(C)(C)OC(=O)C(Cl)(C(=O)OC(C)(C)C)c1ccc2nnnn2n1 | 11* | 0 | 3 | 6 | 0 | 0
Cc1ccc(C(=O)O/N=C2\CC3CCC2(C)C3(C)C)cc1 (configuration not stated) | -3 | 0 | -1 | -6 | 0 | nt
CCOc1ccc(N2C(=O)CC(Sc3nnnn3-c3ccccc3)C2=O)cc1 (configuration not stated) | 14* | -4 | -3 | -5 | 0 | -1
COc1ccc(C(=O)NNC(=O)CSc2nnc(-c3cccnc3)o2)cc1 | -2 | 0 | -2 | -1 | 0 | nt
COc1ccc(Cc2[nH]n3c(=O)c(Cl)c(C)nc3c2-c2ccccc2)cc1 | -3 | -3 | -10 | 5 | 0 | nt
O=C(Nc1ccsc1C(=O)NC1CCCCC1)c1ccc(F)cc1 | 0 | 5 | -9 | -14 | 0 | nt
COc1ccc(C(c2nnnn2C2CCCC2)N2CCC(C)CC2)c(OC)c1 (configuration not stated) | 41* | 5 | -33 | 3 | 0 | -1
COc1ccc2oc(=O)c(C(=O)NCc3ccco3)cc2c1 | 3 | 0 | -3 | 0 | 0 | nt
COc1ccc(NC(=O)c2cc3c(s2)CCC(C)C3)cc1S(=O)(=O)N1CCOCC1 (configuration not stated) | -2 | 1 | 16 | -11 | 0 | nt
COc1ccc(NC(=O)c2onc(C)c2Cl)cc1 | 17* | nt | nt | nt | nt | -1
CCOc1ccc(NC(=S)Nc2ccc(C)c([N+](=O)[O-])c2)cc1 | 14* | -3 | 17 | 0 | 0 | -2
Cc1cc(C)nc(Oc2ccc(Br)cc2)n1 | -2 | nt | nt | nt | nt | nt
Cc1cc(C(=O)CSc2ccc3c(c2)OCCO3)c(C)n1C1CC1 | -1 | 1 | 6 | -18 | 0 | nt
CN(C)c1ccc(/C=C/c2nnnn2-c2ccccc2)cc1 | 12* | 0 | -14 | -2 | 0 | 4
O=C(/C=C/c1cccc([N+](=O)[O-])c1)NCCN1CCOCC1 | -3 | 0 | 2 | -9 | 0 | nt
CCN(CC)C(=O)c1cnn(-c2ccccc2)c1NC(=O)c1ccco1 | -1 | 2 | 2 | -3 | 0 | nt
O=C(/C=C/NNC(=O)c1ccccc1)c1ccc([N+](=O)[O-])cc1 | 4 | 1 | -14 | -6 | 0 | nt
Cc1cc(C)nc(NC(=O)c2ccc(Cl)cc2)n1 | 17* | -5 | -3 | -1 | 0 | -1
COC(=O)C1=C(C)NC(C)=C(C(=O)OC)C1c1ccc2ccccc2n1 | 1 | 2 | -9 | -6 | 0 | nt
COc1ccc(/C=C/C(=O)c2ccccn2)cc1 | 12* | -6 | -5 | -3 | 0 | -1
CCN(C(=O)CSc1nnc(C)n1Cc1ccccc1)C1CCS(=O)(=O)C1 (configuration not stated) | 13* | -2 | -2 | -8 | 0 | 0
SMILES | Wee1 degr inh | HMGR II inh | Arbovirus anti | PKD1 inh | Hsp70 activator | Wee1 degr conf
N#Cc1c(C(F)(F)F)cc(-c2ccc(F)cc2)[nH]c1=O | 0 | -3 | 30 | -6 | 0 | nt
O=C(NCc1n[nH]c(=S)n1-c1cccc(C(F)(F)F)c1)c1ccc(S(=O)(=O)N2CCCC2)cc1 | 1 | 1 | -4 | 0 | 0 | nt
CC12CCC(c3c(C(=O)O)nn(-c4ccccc4)c31)C2(C)C (configuration not stated) | -3 | -1 | 10 | -8 | 0 | nt
COc1cccc(CCc2nnc(CCC(=O)NC(C)Cc3cccs3)o2)c1 (configuration not stated) | -1 | nt | nt | nt | nt | nt
COc1ccc(C(=O)NCc2ccc3c(c2)OCO3)cc1S(=O)(=O)N(C)Cc1ccccc1 | -1 | -4 | -2 | -4 | 0 | nt
COc1ccc(C)cc1NC(=O)COC(=O)c1c(C)noc1C | -2 | 4 | -4 | -9 | 0 | nt
COc1ccc(C2CC(c3ccc4ccccc4c3)=NN2C(=O)COC(=O)C2CCC(=O)N2)cc1 (configuration not stated) | 14* | -1 | 20 | -3 | 0 | 8
C=C(C)COc1ccc(-c2[nH]ncc2Oc2ccc(OC)cc2)c(O)c1 | 18* | nt | nt | nt | nt | 4
Cc1ccc(C(=O)CSC2=C(C#N)C(c3ccco3)C3=C(CCCC3=O)N2)cc1 (configuration not stated) | -1 | 1 | -12 | -10 | 0 | nt
COc1ccc(NC(=O)c2nn(C34CC5CC(CC(C5)C3)C4)cc2[N+](=O)[O-])cc1 | 11* | 1 | 5 | -6 | 0 | 0
O=c1cc(NCc2ccccc2)nc2ccccn12 | 12* | 1 | -6 | -6 | 0 | 0
COc1cc(C(C)=O)ccc1OC(=O)c1cc2cccc(OC)c2oc1=O | 53* | -2 | 6 | 7 | -1 | 3

Screening results deposited in PubChem BioAssay by several laboratories.
